Compound activity from PubChem.
EWS-Fli inh – EWS/Fli transcriptional activity inhibition. A673 NR0B1-luciferase reporter, viability-normalised. inhibition, % at 12.6 µM. hit rate 0.67% among 350,000;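 active = mean inhibition of at least 50% after viability correction, with every replicate also passing that limit; inconclusive = mean reaches 50% but only one of two replicates passes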;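 note: firefly luciferase signal divided by Alamar Blue viability fluorescence both relative to DMSO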
TWEAK Fn14 block – TWEAK-Fn14 signaling inhibition; TWEAK-stimulated Fn14 reporter cells, luciferase luminescence, 8 h; inhibition, % at 10 µM; hit rate 2% among 360,000; AID 1159606; in the data active = inhibition above about 50%
LGR2 inh – blocks bursicon-induced cAMP signaling via Drosophila LGR2; HEK293 LGR2, CRE-luciferase, bursicon-stimulated, 4 h; hit rate 0.35% among 380,000; inhibition, % at 9.99 µM;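 active = drop in luminescence signal, shown as inhibition above about 50% in the replicate tests, limit read from the data, passing the limit was not always enough; inconclusive = probably only some replicates passing the limit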;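 note: agonist challenge used bursicon conditioned medium at about half maximal strength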
LMP1 NFkB inh – Epstein-Barr LMP1 NF-kappaB reporter inhibition; inhibition, % at 12.5 µM; LMP1-induced NF-kappaB luciferase reporter cells, luminescence; hit rate 0.69% among 350,000; AID 504558; in the data active = inhibition above about 41%; inconclusive = no clear call, values can overlap the other calls;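 note: 0% = neutral control wells and 100% = reference inhibitor control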
TROY NFkB inh – inhibitors of TROY-dependent NF-kB signaling | hit rate 0.98% among 360,000 | inhibition, % at 10 µM | Q293 LMP1-TROYcd NF-kB luciferase reporter, 4 h | AID 1347056;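 active = compounds whose plate-normalised and pattern-corrected inhibition of the luciferase reporter signal at the single screening dose is 50% or more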
Numbers without * were called inactive; ? = inconclusive; nt = not tested or not shown. The list is not random: actives were taken first. Their share in the collection is about 2.6%.

SMILES | EWS-Fli inh | TWEAK Fn14 block | LGR2 inh | LMP1 NFkB inh | TROY NFkB inh
CCCCc1ccc(NC(=O)c2cnccn2)cc1 | 0.4 | 64.4* | 64.8* | 24.0 | 1.1
C[C@@H]1CN([C@@H](C)CO)C(=O)c2cc(NC(=O)Nc3ccccc3)ccc2O[C@@H](C)CCCCO[C@H]1CN(C)CC1CCCCC1 | 4.2 | nt | 5.2 | nt | nt
Cc1ccc(-n2ncc(C(=O)Nc3cc(Cl)cc(Cl)c3)c2C2CCNCC2)cc1C | 62.4* | -4.0 | 33.3 | -11.3 | -6.0
C[C@H]1CN([C@@H](C)CO)C(=O)c2cc(NS(=O)(=O)c3ccccc3)ccc2O[C@@H]1CN(C)C(=O)Nc1ccccc1 | -6.1 | nt | -2.9 | nt | nt
O=C(C[C@@H]1C[C@H]2c3cc(NC(=O)Nc4ccccc4F)ccc3O[C@H]2[C@@H](CO)O1)NCC1CC1 | -4.3 | nt | 11.9 | nt | nt
Cc1cc(C(=O)CN2C(=O)c3ccccc3S2(=O)=O)c(C)n1CC1CCCO1 (configuration not stated) | nt | 106.2* | nt | 80.0* | 44.9
CCOC(=O)CSc1nc2cc3c(cc2cc1C#N)OCCO3 | -86.0 | 25.7 | -52.1 | -68.8 | 57.3*
O=c1c2c(-c3ccccc3)csc2nc2c3ccccc3c(NCCN3CCOCC3)nn12 | 0.2 | -18.9 | 63.7* | -46.0 | 6.2
COCCN1C(=O)/C(=C/c2ccc(Oc3ccc([N+](=O)[O-])cn3)c(OC)c2)SC1=Nc1ccccc1 | nt | -11.8 | nt | 11.6 | 6.5
CN(C)c1ccc2c(c1)[C@@H]1C[C@@H](CC(=O)NCc3ccccc3F)O[C@H](CO)[C@@H]1O2 | -5.5 | nt | -2.0 | nt | nt
Clc1ccc(Nc2ncnc3c2cnn3-c2ccccc2)cc1 | -161.2 | 46.1 | -17.1 | -27.2 | -12.4
O=C(NCCN1CCN(c2ccccc2F)CC1)c1ccc2nc3ccccc3c(=O)n2c1 | -22.2 | 67.1* | -7.4 | -0.3 | 21.5
O=C(Nc1nc2cc3c(cc2s1)OCCO3)c1ccncc1 | -47.5 | 15.4 | -27.7 | -1.6 | -18.5
CN(C)CCNc1ccc(CO)c2sc3ccc(O)cc3c(=O)c12 | 43.1 | -89.8 | nt | 49.0* | -52.5
O=C(O)c1cccc(N/N=C/c2cccc3ccccc23)c1 | 42.0 | -34.2 | -19.3 | 48.1* | -56.0
CCN1CCCC1CNC(=O)c1ccccc1Cl (configuration not stated) | nt | -11.2 | 5.7 | 0.2 | -8.8
CCOC(=O)c1ccc(NC(=O)Cn2ncc(Cl)c(Cl)c2=O)cc1 | 37.4 | 99.3* | 10.3 | -28.3 | 75.2*
CC(=O)Oc1ccc(C(=O)Nc2ccc3c(c2)OCCO3)cc1 | 1.3 | 31.5 | 28.3 | 16.0 | 28.4
N#Cc1c(N)n(CCc2ccc(F)cc2)c2nc3ccccc3nc12 | nt | 62.6* | nt | 5.7 | nt
Cc1nn(C)cc1NC(=O)C[C@H]1CC[C@H]2[C@@H](COc3ccc(NC(=O)C4CCOCC4)cc3C(=O)N2C)O1 | 2.7 | nt | 4.7 | nt | nt
COc1cccc(CNC(=O)C[C@@H]2CC[C@@H]3[C@H](COc4ccc(NS(=O)(=O)c5ccccc5F)cc4C(=O)N3C)O2)c1 | -3.2 | nt | -18.3 | nt | nt
CSC1=NC(C(Cl)(Cl)Cl)N=C(c2ccc(C)cc2)N1 (configuration not stated) | 59.5* | 22.0 | 15.7 | 9.7 | 7.3
COC(=O)[C@]1(Cc2ccccc2)NC=C(C(=O)c2ccccc2)[C@@H]1c1cccs1 | -8.6 | nt | -3.8 | nt | nt
CCCS(=O)(=O)N1CCCC(C(=O)NC2CCCC(C)C2C)C1 (configuration not stated) | nt | -11.5 | nt | 59.5* | 5.0
CCOc1cccc(C(=O)NC2=NCCS2)c1 | -3.5 | 17.4 | -44.2 | 13.6 | -35.1
SMILES | EWS-Fli inh | TWEAK Fn14 block | LGR2 inh | LMP1 NFkB inh | TROY NFkB inh
C[C@H]1CN([C@@H](C)CO)C(=O)Cc2cc(NS(C)(=O)=O)ccc2O[C@H]1CN(C)S(=O)(=O)c1ccccc1 | 3.8 | nt | -1.5 | nt | nt
Cc1cc(C)cc(Nc2ncc3c(n2)CC(c2ccco2)CC3=O)c1 (configuration not stated) | nt | -4.7 | nt | 1.5 | -16.1
Clc1ccc(-n2ncc3c(N4CCCC4)ncnc32)cc1 | nt | 99.8* | 72.5* | 51.7* | 80.4*
Nc1ccc(O)cc1C(=O)OCC(=O)c1ccc(C2CCCCC2)cc1 | nt | 102.2* | -14.5 | -2.9 | 25.3
COCC(=O)N1CC2(C1)[C@H](c1ccc(-c3ccccc3)cc1)[C@H](CO)N2C(C)=O | 8.7 | nt | 9.7 | nt | nt
COc1ccc(C2NCCc3c2[nH]c2ccccc32)cc1COc1ccc(F)cc1 (configuration not stated) | 78.2* | -15.4 | nt | -10.3 | -9.9
COc1ccccc1CNC(=O)c1oc2ccc(S(=O)(=O)N3CCOCC3)cc2c1C | -5.3 | 52.1* | 6.9 | 5.0 | -2.1
COCCNc1ncnc2c1cnn2-c1ccc(Cl)cc1 | nt | 54.3* | nt | -20.0 | -53.0
